Screening results from PubChem BioAssay.
Only some compounds are listed: those with a hit (about 9.9% of all), similar ones and a draw of the others.
SW480 rereplic: DNA re-replication induction in SW480 cells | SW480 DNA re-replication, Hoechst DNA content imaging, 48 h | Potency, µM (highest dose often 46.1 µM), for inactives: top-dose re-replication activation, usual class: activators | hit rate 1.8% among 340,000; further: potency means the concentration at half of the fitted maximal effect; % of control where 0% means no effect; nearly all actives have a fitted effect of over 55% in size
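Per well, 250 cells were exposed to pinned compound for 48 hr. Nuclear DNA was visualised with Hoechst (40 min, 37 C) and total object intensity recorded by fluorescence scanning.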
IL-1B inflam inh: blocks inflammasome-driven IL-1 beta release; THP-1 LPS/ATP IL-1B secretion, AlphaLISA, 16 h; active compounds read low; activity change, % at 57.5 µM; hit rate 4.7% among 360,000; AID 743279; in the data active means activity change below about -50%; inconclusive means mostly about -30% to -49%; further: on the % scale 0 is the no-effect control and ±100 the full control effect
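Secreted IL-1B measured by AlphaLISA bead assay after 16 h compound exposure of THP-1 cells; compounds (final up to 57.5 uM) added 1 h before LPS (250 ng/mL) and ATP (1.25 mM) stimulation; lower signal means less secretion.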
MCF10A rereplic: induces DNA re-replication in MCF 10a normal breast cells | MCF 10A DNA re-replication, Hoechst nuclear intensity, 48 h | Potency, µM (titrated, usually from 46.1 µM), for the others: at the top dose activity, positive = re-replication, usual class: activators | hit rate 2.9% among 350,000 | AID 624296; further: potency means the concentration at half of the fitted maximal effect; % of control where 0% means no effect; nearly all actives have a fitted effect of over 50% in size
KB-V1 MDR tox: kills drug-selected multidrug resistant KB-V1 cells; Potency, µM (top dose mostly 46.1 µM), most hits filed as cytotoxic; hit rate 3.4% among 400,000; KB-V1 MDR cells viability, CellTiter-Glo, 72 h; further: potency means the concentration at half of the fitted maximal effect; on the % scale 0 is the no-effect control and ±100 the full control effect; nearly all actives have a fitted effect of over 60% in size
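Cytotoxicity toward P-gp-expressing KB-V1 cells was determined as loss of CellTiter-Glo luminescence after 72 h at 37 degrees C. Compounds were tested in quantitative HTS format across a concentration range, with curves fitted to normalized data.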
KB-3-1 cytotox: KB-3-1 parental cell cytotoxicity; hit rate 1.4% among 400,000; KB-3-1 viability, CellTiter-Glo ATP luminescence, 72 h; AID 1347075; Potency, µM (titrated, usually from 46.1 µM), hits mostly cytotoxic; further: potency means the concentration at half of the fitted maximal effect; on the % scale 0 is the no-effect control and ±100 the full control effect; nearly all actives have a fitted effect of over 60% in size
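KB-3-1 parental drug-naive adenocarcinoma cells in DMEM/10% FBS, incubated 72 h at 37 C with pin-transferred compounds across a concentration series. Viability by CellTiter-Glo luminescence; concentration-response curves fitted after normalization.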
Active calls of the source: *. Unless noted, the call rests on the fitted dose curve; in most records, active means well fitted curve in the direction sought with a large enough effect; inconclusive means small, poorly fitted or top-dose-only effect, or another doubt; inactive means no such curve, though single readings can be large; an effect the other way counts as inactive or inconclusive.

How did Cc1ccnc2ccc(I)cc12 do in these assays?
KB-V1 MDR tox: inactive; KB-3-1 cytotox: inactive

What do the screens show for `CCOCCCNC(=O)c1cc2c(=O)n3cccc(C)c3nc2n1C`?
SW480 rereplic: 0.65µM*; IL-1B inflam inh: 11; MCF10A rereplic: inconclusive; KB-V1 MDR tox: inactive; KB-3-1 cytotox: inconclusive

What do the screens show for `Clc1cccc(Cl)c1Cn1cnc(=NCc2ccco2)c2[nH]cnc21`?
SW480 rereplic: 9%; IL-1B inflam inh: inconclusive; MCF10A rereplic: inconclusive; KB-V1 MDR tox: 8.2µM*; KB-3-1 cytotox: inactive

How did COc1cc(/C=C2\C(=O)ON=C2c2ccccc2)cc(Cl)c1O do in these assays?
SW480 rereplic: 1%; IL-1B inflam inh: -15; MCF10A rereplic: inconclusive; KB-V1 MDR tox: inconclusive; KB-3-1 cytotox: inconclusive

What do the screens show for `COCCNCc1cc(C)n(-c2cc(S(=O)(=O)N3CCOCC3)ccc2N2CCCC2)c1C`?
SW480 rereplic: 16%; IL-1B inflam inh: -25; MCF10A rereplic: 11%; KB-V1 MDR tox: inactive; KB-3-1 cytotox: inactive

Results for CCC(=O)N1CCc2cc(Br)c(S(=O)(=O)CCC(=O)NCCc3ccccc3)cc21 ?
SW480 rereplic: 10%; IL-1B inflam inh: -8; MCF10A rereplic: 1%; KB-V1 MDR tox: inactive; KB-3-1 cytotox: inactive

Results for Cc1cc(C)n2nc(C)c(-c3ccc(Cl)cc3)c2n1 ?
SW480 rereplic: -49%; IL-1B inflam inh: 14; MCF10A rereplic: -3%; KB-V1 MDR tox: inactive; KB-3-1 cytotox: inconclusive

What do the screens show for `Cc1ncc(COP(=O)(O)O)c(CN)c1O`?
SW480 rereplic: -3%; MCF10A rereplic: -5%

Results for Cn1ccnc1SCC(=O)Nc1ccc(SC(F)F)cc1 ?
SW480 rereplic: -4%; IL-1B inflam inh: -20; MCF10A rereplic: -5%; KB-V1 MDR tox: inactive; KB-3-1 cytotox: inactive

How did COC(=O)[C@]12CCCCC=C1N(Cc1ccc(Cl)cc1Cl)C(=O)[C@H](CC(=O)NCCCCc1ccccc1)C2 do in these assays?
IL-1B inflam inh: -51*; KB-V1 MDR tox: inconclusive; KB-3-1 cytotox: inconclusive

How did CCCCNC(=O)/C(C#N)=C/c1ccc(F)cc1F do in these assays?
SW480 rereplic: 1%; IL-1B inflam inh: -90*; MCF10A rereplic: inconclusive; KB-V1 MDR tox: inactive; KB-3-1 cytotox: inactive

How did CSc1ccc(/C=C2\C=C(C(O)c3ccc(SC)cc3)c3ccccc32)cc1 (centres undefined) do in these assays?
KB-V1 MDR tox: inconclusive; KB-3-1 cytotox: 16µM*

How did CCC(C)NC(=O)C(=O)Nc1c2c(nn1-c1ccccc1)CS(=O)(=O)C2 (centres undefined) do in these assays?
KB-V1 MDR tox: inactive; KB-3-1 cytotox: inactive

How did CCCCC(=O)NC(c1ccc(Cl)cc1)c1ccc2cccnc2c1O (centres undefined) do in these assays?
SW480 rereplic: 1µM*; IL-1B inflam inh: 156; MCF10A rereplic: 12µM*; KB-V1 MDR tox: inconclusive; KB-3-1 cytotox: inactive

What do the screens show for `O=C(Nc1ccc(Cl)c(Cl)c1)C1CC(=O)N(c2ccc(Br)cc2)C1` (centres undefined)?
SW480 rereplic: -1%; IL-1B inflam inh: -60*; MCF10A rereplic: -2%; KB-V1 MDR tox: inactive; KB-3-1 cytotox: inactive

How did N=c1c2c(ncn1Cc1ccco1)Oc1cc(O)ccc1C2c1ccccc1 (centres undefined) do in these assays?
SW480 rereplic: inconclusive; IL-1B inflam inh: -62*; MCF10A rereplic: 18%; KB-V1 MDR tox: inconclusive; KB-3-1 cytotox: inconclusive

How did CCc1nnc(NS(=O)(=O)c2ccc(NC(=S)NC(=O)/C=C/c3ccc(C(C)C)cc3)cc2)s1 do in these assays?
SW480 rereplic: -9%; IL-1B inflam inh: 22; MCF10A rereplic: 0%; KB-V1 MDR tox: inactive; KB-3-1 cytotox: inactive

What do the screens show for `CC(C)(C)n1ncc2c(=O)n(CC(=O)OCc3ccccc3)cnc21`?
SW480 rereplic: -8%; IL-1B inflam inh: -12; MCF10A rereplic: 10%; KB-V1 MDR tox: inactive; KB-3-1 cytotox: inactive

How did CC(C)(C)c1ccc(CC(=O)N2CCC2(C)C(=O)NCCC#N)cc1 (centres undefined) do in these assays?
IL-1B inflam inh: 28; KB-V1 MDR tox: inactive; KB-3-1 cytotox: inactive

Results for Cc1coc2c1C(=O)C(=O)c1c-2ccc2c(C)cccc12 ?
SW480 rereplic: 5.2µM*; IL-1B inflam inh: -12; MCF10A rereplic: inconclusive; KB-V1 MDR tox: 9.2µM*; KB-3-1 cytotox: 9.2µM*

What do the screens show for `COCCSc1nc2c([nH]c3ccccc32)c(=O)n1-c1ccc(OC)c(OC)c1`?
KB-V1 MDR tox: inactive; KB-3-1 cytotox: inactive

What do the screens show for `Cc1cc(C)c(C)c(S(=O)(=O)NC2CCN(Cc3ccccc3)CC2)c1C`?
SW480 rereplic: -4%; IL-1B inflam inh: -73*; MCF10A rereplic: 18%; KB-V1 MDR tox: inactive; KB-3-1 cytotox: inactive

What do the screens show for `C=CCn1c(SCc2ccc(Cl)cc2)nc2c1c(=O)[nH]c(=O)n2C`?
SW480 rereplic: -2%; IL-1B inflam inh: 3; MCF10A rereplic: 6%; KB-V1 MDR tox: 16µM*; KB-3-1 cytotox: inactive

How did COc1ccc(N2C(=O)C3C(c4ccc(C(=O)O)cc4)NC(Cc4ccccc4)(C(=O)O)C3C2=O)c([N+](=O)[O-])c1 (centres undefined) do in these assays?
SW480 rereplic: 1%; IL-1B inflam inh: 0; MCF10A rereplic: -9%; KB-V1 MDR tox: inactive; KB-3-1 cytotox: inactive

What do the screens show for `CCOC(=O)c1c(-c2ccc(OC)c(OC)c2)csc1NC(=O)C1CCCO1` (centres undefined)?
SW480 rereplic: 0%; IL-1B inflam inh: -67*; MCF10A rereplic: -10%; KB-V1 MDR tox: inconclusive; KB-3-1 cytotox: inactive

How did CN(C(=O)c1ccc(S(=O)(=O)N2CCOCC2)cc1)C1CCS(=O)(=O)C1 (centres undefined) do in these assays?
SW480 rereplic: inconclusive; IL-1B inflam inh: -2; MCF10A rereplic: -6%; KB-V1 MDR tox: inconclusive; KB-3-1 cytotox: inactive

Results for Cc1cccc(Cn2cc(/C=C/[N+](=O)[O-])c3ccccc32)c1 ?
SW480 rereplic: inconclusive; IL-1B inflam inh: -67*; MCF10A rereplic: 21µM*; KB-V1 MDR tox: inactive; KB-3-1 cytotox: inconclusive

What do the screens show for `O=C(O)c1ccc(Cn2cc(/C=C\[N+](=O)[O-])c3ccccc32)o1`?
SW480 rereplic: 1%; IL-1B inflam inh: 12; MCF10A rereplic: -12%; KB-V1 MDR tox: inactive; KB-3-1 cytotox: inactive

Results for O=C(CCOc1ccccc1)N1CCN(S(=O)(=O)c2cccs2)CC1 ?
SW480 rereplic: 0%; IL-1B inflam inh: 0; MCF10A rereplic: 9%; KB-V1 MDR tox: inactive; KB-3-1 cytotox: inactive
